Assay [1] can be described thus: qHTS assay for small molecule agonists of the p53 signaling pathway - cell viability (AID 651633; calls by dose curve;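 further: p53RE-bla HCT reporter cells with a stable beta-lactamase p53 reporter; series mostly up to about 83 µM; nearly all actives have a fitted effect of over 30% in size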). In a few lines: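 p53RE-bla cells, seeded at 4,000 per well and rested 5 h at 37 C/5% CO2, received compounds in DMSO for 16 h at 37 C. CellTiter-Glo was then added, and luminescence was read after 30 min at room temperature to gauge cytotoxicity.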
For orientation: Quantitative high-throughput screening tests each substance at several concentrations.

Assay [2] in a line: qHTS assay for small molecules that induce genotoxicity in human embryonic kidney cells expressing luciferase-tagged ATAD5 - cell viability (AID 651634; calls by dose curve; further: nearly all actives have a fitted effect of over 25% in size; further: potency means the concentration at half of the fitted maximal effect). Put shortly:
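15.5 hr compound or vehicle exposure of HEK293T cells expressing luciferase-tagged ATAD5 at 37C; live-cell protease activity is read by fluorescence after 30 min of CellTiter-Fluor.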

Assay [3] in a line: qHTS assay for small molecule disruptors of the mitochondrial membrane potential - cell viability (AID 720634; calls by dose curve;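 further: human HepG2 liver cancer cells; series mostly up to about 83 µM; nearly all actives have a fitted effect of over 20% in size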). In a few lines:
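In this qHTS format, HepG2 cells plated overnight were pinned with compound, incubated 1 hr, and assayed for ATP luminescence with CellTiter-Glo after m-MPI dye addition.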

The nature of assay [4]: qHTS assay to test for compound auto fluorescence at 590 nm (red) in HepG2 cells (AID 720674). Put shortly:
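Compound auto-fluorescence is scored relative to Rose Bengal sodium, measured at 540/590 nm in live HepG2 cultures after 1 hr compound contact (37 C, 5% CO2).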

The nature of assay [5]: qHTS assay to test for compound auto fluorescence at 535 nm (green) in HepG2 cells (AID 720675).
The nature of assay [6]: qHTS assay to test for compound auto fluorescence at 460 nm (blue) in HEK293 cells (AID 720678). Put shortly:
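Cells were seeded and left to adhere for 4-5 hr at 37C. Compounds were then pin-transferred. After an overnight incubation at 37C under 5% CO2, intrinsic fluorescence at 405/460 nm was measured and referenced to triamterene.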

The nature of assay [7]: qHTS assay to test for compound auto fluorescence at 590 nm (red) in HEK293 cells (AID 720679). In a few lines: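 Each well held 2,000 HEK293 cells in medium containing 10% dialyzed FBS. Following 4-5 hr attachment at 37C, 23 nL test compound or DMSO was added; plates sat overnight, and red fluorescence (540/590nm) was recorded.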
Assay [8] is described as follows: qHTS assay to test for compound auto fluorescence at 535 nm (green) in HEK293 cells (AID 720680).
Assay [9] can be described thus: qHTS assay to test for compound auto fluorescence at 460 nm (blue) in HEK293 cell free culture (AID 720681). In a few lines:
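Test compounds were pinned into cell-free culture medium (DMEM with 10% FBS) and fluorescence was read directly at Ex/Em 405/460 nm. Signals were expressed as fluorescence equivalents of triamterene, with DMSO vehicle as control.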

Assay [10] can be described thus: qHTS assay to test for compound auto fluorescence at 535 nm (green) in HEK293 cell free culture (AID 720682). In a few lines:
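Compounds were pin-transferred into cell-free DMEM with 10% FBS, and green fluorescence was read at excitation 485 nm and emission 535 nm. Intensities were expressed as fluorescein-equivalent values.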

Assay [11] is described as follows: qHTS assay to test for compound auto fluorescence at 590 nm (red) in HEK293 cell free culture (AID 720683). Put shortly:
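Tox21 10K library compounds were pinned into cell-free DMEM with 10% FBS and fluorescence was read at excitation 540 nm. Activity is expressed as Rose Bengal sodium equivalency.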

Assay [12] in a line: qHTS assay to test for compound auto fluorescence at 590 nm (red) in HepG2 cell free culture (AID 720684). Put shortly:
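Ex 540 / Em 590 nm read of compound in cell-free MEM (10% FBS). Rose Bengal sodium reference.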

The nature of assay [13]: qHTS assay to test for compound auto fluorescence at 460 nm (blue) in HepG2 cell free culture (AID 720685). In a few lines: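 Cell-free plates of MEM plus 10% FBS received 23 nL compound or DMSO vehicle; blue-channel (405/460 nm) intensity scored against triamterene as reference fluorophore.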
Assay [14] is described as follows: qHTS assay to test for compound auto fluorescence at 535 nm (green) in HepG2 cell free culture (AID 720686).
Assay [15] can be described thus: qHTS assay to test for compound auto fluorescence at 460 nm (blue) in HepG2 cells (AID 720687). Put shortly: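 Cells (2,000/well in MEM with 10% FBS) attached overnight at 37 C, then were exposed to compound or DMSO for 1 hr at 37 C, 5% CO2. Fluorescence read at Ex/Em 405/460 nm, expressed as triamterene-equivalent signal.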
A short description of assay [16]: qHTS assay for small molecules that induce genotoxicity in human embryonic kidney cells expressing luciferase-tagged ATAD5 (AID 651632). Further: nearly all actives have a fitted effect of over 15% in size. Put shortly:
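Concentration-response screen for ATAD5 upregulation in HEK293T luciferase reporter cells; 16 hr treatment at 37C, then luminescence after 30 min with Amplite at room temperature.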

Assay [17] is described as follows: qHTS assay for small molecule disruptors of the mitochondrial membrane potential (AID 720635). Further: potency means the concentration at half of the fitted maximal effect. In a few lines: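 HepG2 cells (2,000/well) attached overnight at 37C, then took compound for 1 hr at 37C, 5% CO2. Mito-MPS dye was added for 30 min; fluorescence was read at 490/535 nm (monomers) and 540/590 nm (aggregates).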
In assay [18] the target is Glucocorticoid receptor (Homo sapiens) (UniProt P04150). As to the kind of experiment: qHTS assay to identify small molecule antagonists of the glucocorticoid receptor (GR) signaling pathway (AID 720692; active means well fitted inhibition curve with a large enough effect in the signal ratio in the repeat runs, not every such curve was filed as active; the % refers to the signal ratio). Put shortly: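 Tox21 10K library screened in concentration-response for blockade of dexamethasone (5 nM final)-induced GRE-bla reporter activity in HeLa cells; 18 h treatment, fluorescence read.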

The target is the same in assay [19]. As to the kind of experiment: qHTS assay to identify small molecule agonists of the glucocorticoid receptor (GR) signaling pathway (AID 720691; active means well fitted activation curve with a large enough effect in the signal ratio in the repeat runs, not every such curve was filed as active; the % refers to the signal ratio). In a few lines:
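Measures GR pathway activation through a GRE-beta-lactamase reporter stably integrated in HeLa cells, with 18 h compound treatment at 37 C and fluorescence detection using a FRET substrate.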

The structures appear in SMILES notation. Values without a mark were called inactive. Results filed as inconclusive are left out. Calls of active or inactive are those of the source. Unless noted, the call rests on the fitted dose curve; in most records, active means well fitted curve in the direction sought with a large enough effect in the repeat runs; inconclusive means weak or mixed curves; inactive means no such curve, though single readings can be large; an effect the other way counts as inactive or inconclusive.

Glucocorticoid receptor (Homo sapiens), sequence (P04150 whole entry, looked up): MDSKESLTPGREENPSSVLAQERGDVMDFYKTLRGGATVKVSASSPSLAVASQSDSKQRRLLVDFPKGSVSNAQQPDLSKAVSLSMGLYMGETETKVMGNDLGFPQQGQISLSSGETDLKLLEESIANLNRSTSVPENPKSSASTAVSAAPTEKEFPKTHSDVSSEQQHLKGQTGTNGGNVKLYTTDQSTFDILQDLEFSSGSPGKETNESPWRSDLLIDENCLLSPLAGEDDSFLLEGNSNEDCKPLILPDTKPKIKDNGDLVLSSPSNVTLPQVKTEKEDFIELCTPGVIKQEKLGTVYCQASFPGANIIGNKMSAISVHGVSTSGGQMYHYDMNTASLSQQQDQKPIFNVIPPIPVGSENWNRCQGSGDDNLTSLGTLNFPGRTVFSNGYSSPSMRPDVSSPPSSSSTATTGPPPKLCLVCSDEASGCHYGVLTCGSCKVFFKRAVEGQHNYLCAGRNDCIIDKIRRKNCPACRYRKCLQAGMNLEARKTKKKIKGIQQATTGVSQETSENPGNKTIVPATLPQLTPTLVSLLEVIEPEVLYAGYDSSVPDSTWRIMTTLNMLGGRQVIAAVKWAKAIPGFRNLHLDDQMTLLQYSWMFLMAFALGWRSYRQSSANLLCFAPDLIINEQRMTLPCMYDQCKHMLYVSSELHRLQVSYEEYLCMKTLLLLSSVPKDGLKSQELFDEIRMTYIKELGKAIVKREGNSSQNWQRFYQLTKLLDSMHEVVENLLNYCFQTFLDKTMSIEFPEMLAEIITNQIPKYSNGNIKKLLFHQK

Turning to `Clc1cc(C(Cl)(Cl)Cl)cnc1Cl`, the Potency entry in assay [1], in assay [2] and in assay [3] was “inactive” each time. Also, the call in [4], in assay [5], in assay [6], in assay [7], in assay [8] and in assay [9] was inactive. Also, the compound was called inactive in assay [10], in assay [11], in assay [12], in assay [13], in assay [14] and in assay [15].
Consider `CCOP(=S)(Oc1ccc([N+](=O)[O-])cc1)c1ccccc1` (stereo not given), for which the Potency entry in [16] and in [2] was “inactive” throughout. Moreover, the Potency in [17] is 21.7 µM (active). Besides, the compound was classed as inactive in assay [4], in assay [5], in [6], in assay [7], in assay [8] and in [9]. For the same compound, the compound was classed as inactive in [10], in assay [11], in assay [12], in [13], in assay [14] and in [15].
On to `COCCOCCO`, for which the Potency result in assay [16], in [2] and in assay [3] was “inactive” throughout. The call in assay [4], in assay [5], in assay [6], in assay [7], in assay [8] and in assay [9] was inactive. The outcome in assay [10], in assay [11], in assay [12], in assay [13], in assay [14] and in [15] was inactive.
As to `CC(C)(C)c1cc([N+](=O)[O-])cc([N+](=O)[O-])c1O`, in assay [16], the Potency entry was “inactive”. The Potency in assay [2] is 6.09 µM (active); in [17], 0.484 µM (active). For the same compound, the call in assay [4], in assay [5], in assay [7], in assay [8], in assay [9] and in assay [10] was inactive. Also, the outcome in assay [11], in assay [12], in [13], in [14] and in assay [15] was inactive.
In the case of `CCCN(CCC)c1c([N+](=O)[O-])cc(S(C)(=O)=O)cc1[N+](=O)[O-]`, the Potency entry in [16], in assay [1], in assay [2] and in [18] was “inactive” throughout. Moreover, the outcome in assay [4], in [5], in assay [7], in [8], in [9] and in assay [10] was inactive. In addition, the outcome in [11], in [12], in assay [13], in assay [14] and in assay [15] was inactive.
In the case of `NS(=O)(=O)C(F)(F)C(F)(F)C(F)(F)C(F)(F)C(F)(F)C(F)(F)C(F)(F)C(F)(F)F`, the Potency entry in assay [16] and in assay [2] was “inactive” each time. For the same compound, the compound was called inactive in assay [4], in assay [5], in assay [6], in assay [7], in [8] and in [9]. Further, the compound was called inactive in assay [10], in assay [11], in assay [12], in [13], in assay [14] and in assay [15].
As for `Clc1cccc2ccccc12`, the Potency result in [16], in [2] and in assay [3] was “inactive” each time. The call in assay [4], in [5], in assay [6], in assay [7], in assay [8] and in assay [9] was inactive. Further, the result in assay [10], in assay [11], in assay [12], in assay [13], in assay [14] and in assay [15] was inactive.
In the case of `C/C(=C\c1ccccc1)[N+](=O)[O-]`, the Potency entry in [16] and in [3] was “inactive” each time. The Potency in [2] is 24.3 µM (active); in assay [17], 30.6 µM (active). The compound was classed as inactive in assay [4], in [5], in assay [6], in assay [7], in assay [8] and in assay [9]. The compound was classed as inactive in assay [10], in [11], in [12], in assay [13], in assay [14] and in assay [15].
Turning to `O=[N+]([O-])c1cc(C(F)(F)F)cc([N+](=O)[O-])c1Cl`, the Potency entry in assay [16], in assay [1] and in [18] was “inactive” throughout. The outcome in [4], in [5], in assay [6], in assay [7], in assay [8] and in assay [9] was inactive. Also, the result in [10], in [11], in [12], in assay [13], in [14] and in assay [15] was inactive. Moreover, in [19], the call was inactive.

Values taken from PubChem BioAssay (Tox21).
